Anthrax LF prot – anthrax lethal factor protease inhibition; 360,000 tested, 0.12% active; P15917; inhibition, % at 10 µM; multiplex microsphere protease cleavage assay, LF; AID 588501
PriA SSB inh – blocks PriA binding to SSB C-terminal tail; AlphaScreen SSBct-PriA binding, biotinylated peptide; inhibition, % at 33 µM; 430,000 tested, 0.6% active; AID 1272365; in the data active = inhibition mostly above about 37%, no sharp cut-off; inactive = mostly below about 20%
BoNT F protease – BoNT F light chain protease inhibition. AID 588497. Multiplex microsphere protease cleavage assay, flow cytometry. 360,000 tested, 0.22% active. inhibition, % at 10 µM; in the data active = inhibition above about 35%, passing the limit was not always enough; inconclusive = no clear call, values can overlap the other calls
BoNT-A LC inh2 – blocks Botulinum neurotoxin A light chain protease; 360,000 tested, 0.17% active; AID 588499; inhibition, % at 10 µM; multiplex microsphere protease substrate cleavage, flow cytometry
Autofluor counter – flagged as autofluorescent in microsphere protease counterscreen | compound autofluorescence counterscreen, microsphere flow cytometry; active compounds read high | fluorescence intensity (test concentration not listed) | 360,000 tested, 3.1% active; in the data active = fluorescence intensity above about 16000; inconclusive = no clear call, values can overlap the other calls
Of the large screens only hits and unclear results are named; the others gave an inactive call. The list is not random: actives were taken first. Their share in the collection is about 3.1%. Rule as the data show it, unless noted: active = inhibition above about 30%; inconclusive = no clear call, values can overlap the other calls; inactive = below that.

Nc1cccc(Oc2ccccn2)c1	none (no result: Anthrax LF prot, BoNT F protease, BoNT-A LC inh2, Autofluor counter)
CCc1cc2c(SCC(=O)O)ncnc2s1	BoNT-A LC inh2 inconclusive, Autofluor counter 18901
Cc1cc(C)nc(SCC(=O)Nc2ncc(Cc3ccc(Cl)cc3)s2)n1	none (no result: Anthrax LF prot, BoNT F protease, BoNT-A LC inh2, Autofluor counter)
Cc1cc(=O)[nH]c(-n2ncc(C(=O)N3CCN(c4ccccc4)CC3)c2C)n1	none (no result: Anthrax LF prot, BoNT F protease, BoNT-A LC inh2, Autofluor counter)
CC(C)Oc1ccc(C(CC(=O)NCc2ccco2)c2ccccc2)cc1 (stereo unspecified)	Autofluor counter 16645
CCON=CC(=O)Nc1ccc(F)cc1F	none (no result: Anthrax LF prot, BoNT F protease, BoNT-A LC inh2, Autofluor counter)
COc1ccc(CN2C(=O)CN(C3CCCCCC3)C(=O)C2c2ccc(F)cc2)cc1 (stereo unspecified)	none
CC1CCN(C(=O)CSCC(=O)Nc2nc(-c3ccc(Br)cc3)cs2)CC1	none (no result: Anthrax LF prot, BoNT F protease, BoNT-A LC inh2, Autofluor counter)
N#Cc1cc2c(nc1SCC(=O)Nc1nccs1)CCCCC2	Autofluor counter 20116
COc1ccc(-c2nc3ccccc3n2Cc2ccccc2Cl)cc1	none (no result: Anthrax LF prot, BoNT F protease, BoNT-A LC inh2, Autofluor counter)
CCOC(=O)c1oc2ccccc2c1NC(=O)c1ccc2c(c1)OCO2	Autofluor counter 24146
CN(C)S(=O)(=O)N(CC(=O)Nc1ccc2ccccc2c1)c1ccccc1	none
COc1cc(C(=O)NC2=NCCS2)ccc1OCc1c(C)noc1C	BoNT-A LC inh2 inconclusive, Autofluor counter 20499
COc1cc2c(cc1OC)C(COc1ccc(F)cc1)N(C(=O)Cc1cccc3ccccc13)CC2 (stereo unspecified)	none (no result: Anthrax LF prot, BoNT F protease, BoNT-A LC inh2, Autofluor counter)
CCN(CC)CCCN1C(=O)C(O)=C(C(=O)c2sc(C)nc2C)C1c1ccco1 (stereo unspecified)	Autofluor counter 19534
Cc1cc(C)cc(NC(=O)C(C)Oc2cccc(Br)c2)c1 (stereo unspecified)	none (no result: Anthrax LF prot, BoNT F protease, BoNT-A LC inh2, Autofluor counter)
CCOc1ccc(OCC)c(NC(=O)C2CCCN(c3ncccn3)C2)c1 (stereo unspecified)	none
CCOC(=O)C1CCN(Cc2ccc(Cl)c(Cl)c2)CC1	none
O=C(NCc1cccc(C(F)(F)F)c1)C1CCN(c2ncccn2)CC1	Autofluor counter 22251
CCn1c(SCC(=O)NNC(=O)c2ccccc2)nnc1-c1ccncc1	BoNT-A LC inh2 inconclusive, Autofluor counter 22311
COc1ccccc1Nc1nc2ccc(C)cc2cc1C#N	Autofluor counter inconclusive
Clc1ccccc1OCCCCn1ccnc1	none
COc1ccc(OC)c(NC(=O)C(=O)NCC2CCN(C3CCCC3)CC2)c1	none (no result: Anthrax LF prot, BoNT F protease, BoNT-A LC inh2, Autofluor counter)
CCN(CC(=O)Nc1ccc2c(c1)OCCO2)CC(=O)Nc1ccc2c(c1)OCO2	none
COc1ccc(OC)c(-c2cc(C(=O)NCCc3nc(-c4ccco4)cn3C)n(C)n2)c1	PriA SSB inh 35.0 (no result: Anthrax LF prot, BoNT F protease, BoNT-A LC inh2, Autofluor counter)
O=C(NCCC(O)c1ccsc1)c1ccccc1C(F)(F)F (stereo unspecified)	none (no result: Anthrax LF prot, BoNT F protease, BoNT-A LC inh2, Autofluor counter)
Cc1ccc(-c2c(C(=O)O)c(C(=O)O)c3n2CSC3)cc1	PriA SSB inh 73
Cc1ccc(SCc2nc3ccccc3[nH]2)cc1	Autofluor counter 20672
Cc1cc(/C=C\c2ccc3cc(N(C)C)ccc3[n+]2C)c(C)n1-c1ccccc1	BoNT F protease active (no result: PriA SSB inh)
O=C(Nc1ccc(S(=O)(=O)Nc2cncs2)cc1)c1ccc(-c2cccc([N+](=O)[O-])c2)o1	none (no result: Anthrax LF prot, BoNT F protease, BoNT-A LC inh2, Autofluor counter)
CCN(CC)CCN(C(=O)c1ccc(C(=O)c2ccccc2)cc1)c1nc2cc3c(cc2s1)OCO3	PriA SSB inh 41.0
COc1ccc(N2CC(C(=O)Nc3nnc(-c4ccnn4C)o3)CC2=O)cc1 (stereo unspecified)	PriA SSB inh 71.0 (no result: Anthrax LF prot, BoNT F protease, BoNT-A LC inh2, Autofluor counter)
Nc1nc(-c2csc(N)n2)cs1	PriA SSB inh 46 (no result: Anthrax LF prot, BoNT F protease, BoNT-A LC inh2, Autofluor counter)
CSc1nccc(-c2nn(-c3ccc(C)cc3)ccc2=O)n1	PriA SSB inh 77.3
CCN(CC)c1nc2n(c(=O)n1)CCN2CC	Autofluor counter 21466
COc1cccc(C(=O)NC2=NCCS2)c1OC	BoNT-A LC inh2 inconclusive, Autofluor counter 19499
O=c1cccnn1CCNS(=O)(=O)c1cc(C(F)(F)F)cc(C(F)(F)F)c1	PriA SSB inh 38 (no result: Anthrax LF prot, BoNT F protease, BoNT-A LC inh2, Autofluor counter)
NC(=O)c1ccc(N2C=C(C(=O)N3CCCCC3)S(=O)(=O)c3ccc(Cl)cc32)cc1	none (no result: Anthrax LF prot, BoNT F protease, BoNT-A LC inh2, Autofluor counter)
COc1ccc(C(CNC(=O)c2ccc(-c3nc4ccccc4s3)o2)N2CCCC2)cc1 (stereo unspecified)	Autofluor counter 20254
CCOc1ccc(OCC)c(NC(=O)CN2CCC(NC(=O)c3cccc(F)c3)CC2)c1	Autofluor counter 20291
Nc1ccc(N=Nc2ccccc2)c(N)n1	PriA SSB inh 56.0
CCOc1ccc2[nH]c(=S)[nH]c2c1	none
CC(=O)N(C(C)=O)c1c(C#N)c(C)n(-c2ccccc2)c1C(=O)c1ccccc1	PriA SSB inh 85
Cn1c(-c2ccc(Cl)cc2)cnc1N	Anthrax LF prot inconclusive, PriA SSB inh 54.1, BoNT-A LC inh2 inconclusive, Autofluor counter inconclusive
CCc1cc(=O)[nH]c(-n2nc(C)cc2N)n1	PriA SSB inh 93.0 (no result: Anthrax LF prot, BoNT F protease, BoNT-A LC inh2, Autofluor counter)
O=S(=O)(N[C@H]1CCN(c2ccc(C(F)(F)F)cn2)C1)c1ccc2c(c1)CCCC2	none (no result: Anthrax LF prot, BoNT F protease, BoNT-A LC inh2, Autofluor counter)
COc1ccc(S(=O)(=O)Nc2cc(C)c(O)c(S(=O)(=O)c3ccccc3)c2)cc1	none
CCOC(=O)C1CCCN(c2c(NCCN(CC)c3ccccc3)c(=O)c2=O)C1 (stereo unspecified)	none
CN(c1ccc([N+](=O)[O-])cc1C(=O)Nc1ccccc1)C1CCCCC1	Autofluor counter 21198
CC(=O)OCCNc1cc(N2CCN(C)CC2)c2noc3c2c1C(=O)c1ccccc1-3	none
c1ccc(Cn2nnc3c(NCCN4CCOCC4)ncnc32)cc1	Autofluor counter 22975
COCCNC(=O)CC#N	none (no result: Anthrax LF prot, BoNT F protease, BoNT-A LC inh2, Autofluor counter)
C=CCn1c(SCC(=O)Nc2ccc3c(c2)OCCO3)nc2scc(-c3ccc(C)cc3)c2c1=O	none (no result: Anthrax LF prot, BoNT F protease, BoNT-A LC inh2, Autofluor counter)
COc1ccc(Cn2cnc3c([N+](=O)[O-])c(C)c(C)cc32)cc1	Autofluor counter 25028
CCN1C(=O)N[C@@H](c2cccs2)C(C(=O)OC)=C1C	none
COC(=O)Nc1ccc2c(c1)N(CCC(C)C)C(=O)C(C)(C)CO2	none (no result: Anthrax LF prot, BoNT F protease, BoNT-A LC inh2, Autofluor counter)
CC(C(=O)NCCOc1ccc(F)cc1)n1ncccc1=O (stereo unspecified)	none (no result: Anthrax LF prot, BoNT F protease, BoNT-A LC inh2, Autofluor counter)
O=C(NCc1cccs1)C(=O)NC[C@H](O)c1cccs1	none (no result: Anthrax LF prot, BoNT F protease, BoNT-A LC inh2, Autofluor counter)
CCOc1ccc(C(=O)COc2ccc(NC(C)=O)cc2)cc1	none
O=c1nc2sc3ccccc3n2c(=O)n1-c1ccc(Cl)cc1	none
N=c1c2c(-c3ccccc3)c(-c3ccccc3)n(Cc3ccccc3)c2ncn1CCCn1ccnc1	PriA SSB inh 46.2
CCSc1nnc(-c2ccncc2)n1Cc1ccccc1	BoNT-A LC inh2 inconclusive, Autofluor counter 16561
O=C(CSc1nc2c(sc(=S)n2-c2ccccc2)c(=O)[nH]1)NCc1ccccc1	none (no result: Anthrax LF prot, BoNT F protease, BoNT-A LC inh2, Autofluor counter)
Cc1cccc(OC2CCN(C(=O)c3ccc4c(c3)OCO4)CC2)n1	none (no result: Anthrax LF prot, BoNT F protease, BoNT-A LC inh2, Autofluor counter)
O=C1C(Cl)=C(NCC2CCCO2)C(=O)N1Cc1ccccc1 (stereo unspecified)	BoNT-A LC inh2 inconclusive, Autofluor counter 20284
O=C(O)CCC(=O)Nc1ccccc1C(=O)NC1CCCCC1	none
C/C=C/C(=O)Nc1cc(C)nn1-c1nc(C)c(C)c(=O)[nH]1	none (no result: Anthrax LF prot, BoNT F protease, BoNT-A LC inh2, Autofluor counter)
CCCc1cc(=O)n2[nH]c(-c3ccco3)nc2n1	Autofluor counter 23273
Clc1cccc(Cl)c1CSc1cc2c(nn1)-c1ccccc1CC2	Autofluor counter 22710
CCOC(=O)C1=C(C)N=C2SC(C(=O)OC)=CC(=O)N2C1c1cccc(OC)c1 (stereo unspecified)	Autofluor counter 19879
